The nature of experiment [1]: viability loss in pontine glioma line – cell-based, SU-DIPG-XIII, MIPE4.0, CellTiter-Glo, qHTS, dose response (AID 1347061; cut-off not given, nearly all actives have AC50 up to about 37 µM;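 note: cells exposed to compound for 48 hours before readout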). The settings on record: CellTiter-Glo ATP luminescence.
Experiment [2] is described as follows: viability loss in pontine glioma line – cell-based, JHH-DIPG-1, MIPE4.0, CellTiter-Glo, qHTS, dose response (AID 1347062; cut-off not given, nearly all actives have AC50 up to about 27 µM;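 for AC50: cells exposed to compound for two days before readout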). The conditions noted are these: JHH-DIPG-1 viability, CellTiter-Glo ATP luminescence. (Cellular ATP, detected with luciferase, serves as a proxy for viable cell number.)
Experiment [3] in a line: viability loss in pontine glioma line – cell-based, SU-DIPG-IV, MIPE4.0, CellTiter-Glo, qHTS, dose response (AID 1347063).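 Note: compound exposure lasted 48 hours before the viability readout.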 The conditions noted are these: CellTiter-Glo ATP luminescence.
Experiment [4] can be described thus: viability loss with induced miR-34 in A549 – imaging, A549 dox-inducible miR-34, nuclei and caspase counts, primary screen (AID 1347080;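 active = compounds whose cell count with miR-34 switched on is under 0.7 times the count with it off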). The settings on record: A549 miR-34 inducible, Hoechst nuclei count, 48 h.
Experiment [5] is described as follows: growth inhibition of DIPG cells – cell-based, MIPE4.0 library, CellTiter-Glo luminescence, qHTS (AID 1347066).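 Note: cells exposed to compound for 48 hours before readout.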 The settings on record: SU-DIPG-VI viability, CellTiter-Glo ATP luminescence.
A short description of experiment [6]: MELAS cybrid and Rieske KO viability enhancers – cell-based, MELAS cybrids, Rieske KO mouse fibroblasts, CellTiter-Glo, primary screen (AID 1508586;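 active = mean z-score across replicates of 1.96 or higher in either the MELAS or the Rieske mutant cell line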;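 note: z relative to plate mean and SD of compound and empty wells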). The settings on record: low glucose.
The nature of experiment [7]: JHH-DIPG-1 glioma cell viability, MIPE5.0 library, CellTiter-Glo luminescence, qHTS (AID 1347067; cut-off not given, nearly all actives have AC50 up to about 26 µM;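 note: cells exposed to compound for 48 hours before readout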). The conditions noted are these: JHH-DIPG-1 glioma viability, CellTiter-Glo ATP luminescence.
Experiment [8] can be described thus: growth inhibition of DIPG cells – cell-based, MIPE5.0 library, qHTS (AID 1347068; cut-off not given, nearly all actives have IC50 up to about 30 µM). The conditions noted are these: SU-DIPG-XXV viability.
Experiment [9] is described as follows: compounds altering HSF1 focus formation in cells – imaging, Selleck Cancer Library (AID 1347162; in the data active = plate-normalised HSF1 focus index below about 0.46). The conditions noted are these: human cells, HSF1 nuclear foci imaging, at 10 µM; SSMD: measured here: HSF1 foci SSMD mean; cell count: measured here: cell number; plate-normalised HSF1 focus index: stronger effect = lower value.
Where [10] appears, read: stronger effect = lower value, cell number ratio, induced over uninduced.
Where [11] appears, read: measured here: relative caspase fold change +Dox/-Dox.
Setting [12] is: measured here: total cells with miR-34 induction, stronger effect = lower value.
Setting [13] is: measured here: total cells without miR-34 induction.
[14] abbreviates: MELAS cybrid survival, CellTiter-Glo 48 h, stronger effect = higher value.
Setting [15] is: Rieske KO mouse fibroblast survival, CellTiter-Glo 72 h.

“And” between values parts separate entries of the source, which are not always exact repeats. Equal values may be shown once. Records with an inconclusive call do not appear. The source made the active and inactive calls. Unless noted, no cut-off is given here; in the data, nearly all actives have AC50 up to about 30 µM.

The term AC50 denotes the concentration at which the activity in the assay is half-maximal.

For the molecule `CC1(C)C(=O)N(CCN2CCC(C(=O)c3ccc(F)cc3)CC2)c2ccccc21`, the molecule was called inactive in [1], in experiment [2] and in experiment [3]. Besides, the fold change in [4] (setting [10]) is 0.986 (inactive); in experiment [4] (setting [11]), 1.27. Further, the cell count was 7420 in [4] (setting [12]) and 7530 in [4] (setting [13]).

With `NC(N)=Nc1nc(CSCCC(N)=NS(N)(=O)=O)cs1`, the molecule was called inactive in [1], in [2], in experiment [3] and in experiment [5]. Moreover, the fold change in experiment [4] (setting [10]) is 0.921 (inactive) and 0.901 (inactive) and 0.846 (inactive); in [4] (setting [11]) it was 1.73 and 0.639 and 1.03. In addition, the cell count in experiment [4] (setting [12]) was 9300 and 8340 and 7700; in experiment [4] (setting [13]), 10100 and 9260 and 9100. Also, the z-score was 0.605 (inactive) and -0.262 (inactive) in experiment [6] (setting [14]); -0.158 and 0.443 in experiment [6] (setting [15]).

In the case of `Nc1nc2[nH]cc(CCc3ccc(C(=O)N[C@@H](CCC(=O)O)C(=O)O)cc3)c2c(=O)[nH]1`, the molecule was classed as inactive in experiment [1], in experiment [2], in experiment [3], in experiment [5], in experiment [7] and in experiment [8]. Moreover, the fold change was 1.36 (inactive) in [4] (setting [10]) and 0.473 in [4] (setting [11]). The cell count came out at 3100 in [4] (setting [12]), 2280 in experiment [4] (setting [13]) and 7280 in [9]. Further, the SSMD in [9] was -2.05. Also, the plate-normalised HSF1 focus index in [9] is 0.87 (inactive). In addition, the z-score was -0.725 (inactive) in [6] (setting [14]) and -0.391 in experiment [6] (setting [15]).

For the molecule `CNC(=O)CN1CCC(Oc2cc3c(Nc4cccc(Cl)c4F)ncnc3cc2OC)CC1`, the call in experiment [1], in experiment [2], in experiment [3], in experiment [5], in experiment [7] and in experiment [8] was inactive. For the same molecule, the fold change in experiment [4] (setting [10]) was 0.965 (inactive); in experiment [4] (setting [11]), 1.05. Also, the cell count is 5230 in experiment [4] (setting [12]) and 5420 in [4] (setting [13]). In addition, the figures for the z-score in experiment [6] (setting [14]) and in experiment [6] (setting [15]) were -0.464 (inactive) and -0.429, respectively.

Consider `CC(C)(O)Cn1c(NC(=O)c2ccc(-c3cn[nH]c3)s2)nc2cc(CN3CCOCC3)ccc21`, for which the AC50 in experiment [1] was 2640 nM (active); in experiment [2] it was 743 nM (active); in experiment [3], 1480 nM (active); in experiment [5], 2640 nM (active).

With `C/C=C1\C2C=C(C)CC1(N)c1ccc(=O)[nH]c1C2` (stereo not given), the result in [1], in experiment [2], in experiment [3] and in [5] was inactive. Also, the values for the fold change in [4] (setting [10]) and in experiment [4] (setting [11]) were 1.01 (inactive) and 0.681, respectively. For the same molecule, the cell count came out at 4140 in experiment [4] (setting [12]) and 4110 in [4] (setting [13]).

With `CCn1c(C(=O)N(C2CC2)C2CC2)cc2c3c(ncn3C)c(Nc3cc(C)n(C)n3)nc21`, the molecule was classed as inactive in experiment [1], in experiment [2], in [3], in experiment [5] and in experiment [8].

With `COC(=O)N[C@H](C(=O)N1CCC[C@H]1c1ncc(-c2ccc(-c3ccc(-c4cnc([C@@H]5CCCN5C(=O)[C@@H](NC(=O)OC)C(C)C)[nH]4)cc3)cc2)[nH]1)C(C)C`, the molecule was classed as inactive in experiment [1] and in experiment [2]. Also, the results for the AC50 in experiment [3] and in [7] were 26400 nM (active) and 23500 nM (active), respectively.

The record behind these values is PubChem BioAssay.
